Assay results published in PubChem BioAssay (NCATS).
Inconclusive results are not listed. Where a call stands in place of a potency, no number is given. Activity calls are given as the source filed them. Calls follow the shape of the dose curve; as a rule, active = well fitted inhibition curve with a large enough effect; inconclusive = small, poorly fitted or top-dose-only effect; inactive = no such curve, though single readings can be large or run the other way.

Tested on: Zika virus NS2B-NS3 protease (unlinked complex)
Test: Primary screen GU Rhodamine qHTS for Zika virus inhibitors: Unlinked NS2B-NS3 protease assay (AID 1347159); also: nearly all actives have a fitted effect of over 60% in size
Conditions: Recombinant ZIKV NS2B-NS3 protease, Rhodamine110 substrate fluorescence; series mostly up to 107 µM
Method in brief: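 Percent inhibition derives from the 15-min fluorescence change (ex 480, em 540 nm), normalized to no-enzyme and no-inhibitor wells. Reactions contained 25 nM NS2B-NS3 complex and 1.5 microM substrate in 10 mM Tris-HCl pH 8.0.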
Potency is read from the fitted curve at half-maximal effect.

Compound	Potency
COc1cccc(NCCC2(c3ccccc3)CC(C)(C)OC(C)(C)C2)c1	inactive
CNC(=O)c1cc(Oc2ccc(NC(=O)c3cccc(C(F)(F)F)c3)cc2)ccn1	inactive
CC(=O)O[C@H]1CC(C)(C)CC2[C@]13CO[C@@]21CCC2[C@@]4(C)CC[C@H](O[C@@H]5OC[C@H](O[C@@H]6O[C@H](CO)[C@@H](O)[C@H](O)[C@H]6O[C@@H]6OC[C@@H](O)[C@H](O)[C@H]6O)[C@H](O)[C@H]5O[C@@H]5O[C@H](CO)[C@@H](O)[C@H](O)[C@H]5O)[C@@](C)(CO)C4CC[C@@]2(C)[C@]1(C)C[C@H]3O (stereo not given in full)	inactive
CCOc1ccc(-n2c([C@@H](C)N(Cc3cccnc3)C(=O)Cc3ccc(OC(F)(F)F)cc3)nc3ncccc3c2=O)cc1	inactive
CC[C@@H](C)[C@@H]1OC2(C=C[C@H]1C)C[C@@H]1C[C@H](C/C=C(\C)[C@H](O[C@H]3C[C@H](OC)[C@H](O[C@H]4C[C@H](OC)[C@H](NC(C)=O)[C@H](C)O4)[C@H](C)O3)[C@H](C)/C=C/C=C3\CO[C@H]4[C@H](O)C(C)=C[C@@H](C(=O)O1)[C@@]34O)O2 (stereo not given in full)	inactive
O=C(NC[C@H](O)CN1CCc2ccccc2C1)c1ccnc(NC2CCC2)c1	inactive
Nc1nccc(-c2c(-c3ccc(F)cc3)ncn2C2CCCCC2)n1	inactive
Cc1ccc(-c2cn3c4c(sc3n2)CCCC4)cc1	inactive
CCOC(=O)N1c2ccc(C(F)(F)F)cc2C(N(Cc2cc(C(F)(F)F)cc(C(F)(F)F)c2)C(=O)OC)CC1CC (stereo not given)	inactive
O=C(Nc1ccccc1)N1CCN(c2nc(-c3ccccc3)ns2)CC1	inactive
COC(=O)C1=CO[C@@H](O[C@@H]2O[C@H](CO)[C@@H](O)[C@H](O)[C@H]2O)[C@H]2[C@@H]1C=C[C@]21C=C([C@H](C)OC(=O)/C=C/c2ccc(O)cc2)C(=O)O1	inactive
CN1CCN(c2ccc(OC(F)(F)F)c(Nc3ncc4c(n3)-c3c(c(C(N)=O)nn3CCO)CC4)c2)CC1	inactive
CNCc1cc(-c2ccccc2F)n(S(=O)(=O)c2cccnc2)c1	inactive
CCOC(=O)N1CCC(CN(Cc2ccc(Cl)cc2)Cc2ccc([N+](=O)[O-])s2)C1 (stereo not given)	inactive
Cc1[nH]c2ccc(F)cc2c1-c1nc2c3cccnc3c3ncccc3c2[nH]1	inactive
C=C1C(=O)O[C@@H]2C3C(=C(C)[C@@H](O)[C@@H](OC(=O)/C(=C/C)COC(C)=O)[C@@H]12)C(=O)[C@H]1O[C@@]31C (stereo not given in full)	inactive
C=CC(=O)N1CCN(C(=O)CNc2cc(-c3ccccc3Cl)c(Cl)cc2OC)CC1	inactive
COc1cc(C(=O)NCC2(N(C)C)CCCC2)cc(OC)c1OCc1ccccc1	inactive
CCc1cc2c(cc1CC)CC(NCC(O)c1ccc(O)c3[nH]c(=O)ccc13)C2 (stereo not given)	inactive
Fc1ccc(N2CCCCC2)c(NC(=S)c2ccncc2)c1	inactive

Compound	Potency
Cc1cc(N2CCN(C(=O)Oc3ccc(-c4ccccc4)cn3)CC2)c2ccccc2n1	inactive
C/C=C(\C)C(=O)OC1C(C)C2(O)C(C=C(CO)CC3(O)C(=O)C(C)=CC32)C2C(C)(C)C12OC(=O)C(C)C (stereo not given)	inactive
CCC(=C(c1ccc(OCCN2CCCC2)cc1)c1ccc(OCCN2CCCC2)cc1)c1ccccc1	inactive
CCN(CC)C(=O)C(c1ccccc1)N1CCN(c2ccc(NC(=O)c3ccccc3-c3cccnc3)cc2F)CC1 (stereo not given)	inactive
N#Cc1ccc(Nc2nc(-c3ccc(O)cc3O)cs2)cc1C(F)(F)F	10 µM (active)
C=C1C(=O)OC2C(OC(=O)C=C(C)C)C(C)=C3C(=O)C=C(C)C3C(O)C12 (stereo not given)	inactive
COc1ccc([C@H](Cc2ccncc2)c2ccccc2)cc1OC1CCCC1	inactive
COc1ccccc1-c1ccc(-c2cn(C(=O)N3CCCCC3Cc3ccccc3)nn2)cc1 (stereo not given)	inactive
C=CC(=O)N1CCC(Oc2cc3c(Nc4ccc(Cl)c(Cl)c4F)ncnc3cc2OC)CC1	inactive
CCOC(=O)c1csc(Nc2ccc(Cl)cc2)n1	inactive
CC(=O)C=C=C1C(C)(C)CC(O)CC1(C)O[C@@H]1O[C@H](CO[C@H]2OC[C@](O)(CO)[C@H]2O)[C@@H](O)[C@H](O)[C@H]1O (stereo not given in full)	20 µM (active)
Cn1sc(=O)n(Cc2ccccc2)c1=O	inactive
COc1ccc(N(C(=O)Nc2c(C)cccc2C)c2cc(Nc3ccc(N4CCN(C)CC4)cc3)ncn2)c(OC)c1	inactive
C1=C/COCc2cc(ccc2OCCN2CCCC2)Nc2nccc(n2)-c2cccc(c2)COC/1	inactive
CNC(=O)[C@@H](c1ccccc1)N1CCc2cc(OC)c(OC)cc2[C@@H]1CCc1ccc(C(F)(F)F)cc1	inactive
COc1cc(C#N)ccc1S(=O)(=O)Nc1ccc2c(c1)cc(C)c(=O)n2C	inactive
Cc1ccc(NC(=O)c2ccc(CN3CCNCC3)cc2)cc1Nc1nccc(-c2cccnc2)n1	inactive
COc1cc(/C=C/C(=O)NCCn2c(C(F)(F)F)cc3ccccc32)cc(OC)c1OC	inactive
COc1ccc2[nH]c(=O)c3c(c2c1)OC(C)(C)C=C3	inactive
CC(=O)Nc1cccc(-c2csc(Nc3cc(C)ccn3)n2)c1	inactive
